Assays:
Conditions in all cases: concentration: 1 μM, replicates: in singlicate; n = 1
MYLK4 = system: MYLK4
MYLK = system: MYLK
MYO3A = system: MYO3A
MYO3B = system: MYO3B
NDR1 = system: T1, NDR1
T1 construct: gene STK38

NDR2 = system: NDR2
NEK10 = system: NEK10
NEK11 = system: NEK11
NEK1 = system: NEK1
NEK2 = system: NEK2
NEK3 = system: NEK3
NEK4 = system: NEK4
NEK5 = system: NEK5
NEK6 = system: NEK6
NEK7 = system: NEK7
NEK9 = system: NEK9
NIK = system: T2, NIK
T2 construct: gene MAP3K14

NIM1 = system: T3, NIM1
T3 construct: gene MGC42105

NLK = system: NLK
OSR1 = system: T4, OSR1
T4 construct: gene OXSR1
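Note: KINOMEscan kinase panel screen.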

Compound | %Inh (MYLK4) | %Inh (MYLK) | %Inh (MYO3A) | %Inh (MYO3B) | %Inh (NDR1) | %Inh (NDR2) | %Inh (NEK10) | %Inh (NEK11) | %Inh (NEK1) | %Inh (NEK2) | %Inh (NEK3) | %Inh (NEK4) | %Inh (NEK5) | %Inh (NEK6) | %Inh (NEK7) | %Inh (NEK9) | %Inh (NIK) | %Inh (NIM1) | %Inh (NLK) | %Inh (OSR1)
O=C(CCO)NCCn1ccc2ncnc(Nc3ccc(Oc4cccc(C(F)(F)F)c4)c(Cl)c3)c21 | 6% | 0% | 0% | 3% | 20% | 0% | 0% | 0% | 0% | 0% | 18% | 0% | 0% | 0% | 0% | 0% | 6% | 0% | 0% | 0%
COc1ccc(Nc2nccc(N3CCC(NC(=O)c4cccc(NC(C)=O)c4)C3)n2)cc1 (stereo not shown) [GSK1379732] | 6% | 29% | 37% | 0% | 15% | 10% | 24% | 48% | 6% | 6% | 11% | 0% | 25% | 0% | 0% | 13% | 28% | 47% | 12% | 7%
C[C@H]1CC[C@@H](C(=O)Nc2ccccc2)CN1c1cc(-c2ccc3c(N)n[nH]c3c2)nc(N)n1 [GSK2283293] | 0% | 40% | 7% | 0% | 13% | 0% | 0% | 0% | 0% | 0% | 1% | 1% | 0% | 0% | 0% | 7% | 0% | 12% | 0% | 11%
Nc1nc(-c2ccc3c(N)n[nH]c3c2)cc(N2CCC[C@@H](C(=O)Nc3ccccc3)C2)n1.O=C(O)C(F)(F)F.O=C(O)C(F)(F)F [GSK2288359] | 9% | 27% | 19% | 0% | 1% | 5% | 0% | 0% | 0% | 0% | 2% | 0% | 13% | 0% | 0% | 15% | 0% | 8% | 0% | 3%
CS(=O)(=O)CCNCc1ccc(-c2ccc3ncnc(Nc4ccc(OCc5ccccc5)c(Cl)c4)c3c2)o1.Cl [GW574783] | 2% | 7% | 0% | 0% | 0% | 0% | 23% | 26% | 0% | 0% | 0% | 5% | 0% | 0% | 0% | 0% | 100% | 0% | 12% | 0%
Nc1nccc2scc(-c3ccc4c(c3)CCN4C(=O)Cc3cc(F)ccc3F)c12 [GSK2587663] | 0% | 24% | 0% | 0% | 0% | 0% | 12% | 9% | 0% | 7% | 0% | 9% | 6% | 0% | 0% | 4% | 0% | 18% | 2% | 5%
Cl.O=S(=O)(c1cccc(F)c1)c1ccc(Nc2ncnc3cc(Br)sc23)cc1Cl [GSK306886] | 9% | 3% | 22% | 0% | 8% | 1% | 0% | 1% | 32% | 5% | 0% | 0% | 59% | 0% | 0% | 23% | 4% | 0% | 44% | 0%
Cn1cc(-c2ccc3c(c2)CCN3C(=O)Cc2cccc(C(F)(F)F)c2)c2c(N)ncnc21 [GSK2606414] | 0% | 1% | 0% | 7% | 0% | 0% | 18% | 14% | 0% | 15% | 0% | 7% | 0% | 0% | 11% | 8% | 0% | 5% | 0% | 12%
NC(=O)c1sc(-n2cnc3ccccc32)cc1OCc1ccccc1F [GSK1024306] | 6% | 2% | 3% | 0% | 0% | 11% | 22% | 32% | 0% | 0% | 0% | 0% | 0% | 0% | 0% | 0% | 0% | 20% | 1% | 1%
CCc1nc(-c2cccc(C)c2)c(-c2ccnc(NC(=O)c3ccccc3)c2)s1 | 0% | 18% | 65% | 0% | 0% | 22% | 6% | 0% | 0% | 0% | 27% | 0% | 2% | 28% | 16% | 13% | 22% | 11% | 23% | 10%
O=C(Nc1ccccc1F)NC1CCN(c2ccnc(Nc3ccc(F)cc3)n2)C1 (stereo not shown) [GSK1379722] | 0% | 0% | 2% | 0% | 12% | 0% | 22% | 2% | 0% | 0% | 4% | 9% | 12% | 0% | 0% | 0% | 14% | 15% | 17% | 0%
Cn1ccc2ncnc(Nc3ccc(Oc4cccc(Cl)c4)c(Cl)c3)c21 | 3% | 0% | 0% | 3% | 22% | 11% | 2% | 0% | 0% | 0% | 26% | 11% | 0% | 25% | 4% | 17% | 0% | 0% | 0% | 15%
CCC(CC)(CC)n1cnc2c(N)ncnc21 [SKF-97620] | 0% | 0% | 0% | 35% | 42% | 16% | 65% | 0% | 0% | 0% | 23% | 0% | 0% | 0% | 0% | 0% | 0% | 28% | 17% | 19%
Clc1cccc(-c2nc(Nc3ccncc3)c3ccccc3n2)c1 [GW873004] | 0% | 0% | 15% | 17% | 15% | 0% | 0% | 0% | 0% | 0% | 36% | 0% | 23% | 14% | 0% | 3% | 0% | 0% | 30% | 0%
Cl.c1ccc(Cn2ncc3cc(Nc4ncnc5ccccc45)ccc32)cc1 [GW273749] | 37% | 8% | 14% | 0% | 12% | 0% | 0% | 0% | 0% | 5% | 2% | 0% | 18% | 0% | 1% | 15% | 0% | 3% | 0% | 10%
Nc1nc(-c2cccnc2)c(-c2ccnc3ccccc23)s1 [GW684083] | 83% | 15% | 0% | 0% | 0% | 11% | 77% | 27% | 0% | 13% | 2% | 20% | 0% | 0% | 0% | 4% | 29% | 66% | 9% | 11%
Cc1ccc(O)cc1Nc1cc(C(F)(F)F)nc2ccc(-c3ccncc3)cc12 [GW630823] | 0% | 6% | 6% | 0% | 0% | 6% | 0% | 0% | 0% | 2% | 0% | 0% | 6% | 8% | 58% | 42% | 0% | 0% | 10% | 0%

— PMC5540273 (PLoS ONE, 2017)
